This is an account of results in PubChem BioAssay (NCI).

Structures are written as SMILES. The panel holds about 79,000 compounds, 15% with a hit somewhere; the sample as a whole holds those more often. A number with no mark means an inactive call. Calls of active or inactive are those of the source. Rule as the data show it: active = growth inhibition above about 70%; inactive = the rest.

Experiment [1] can be described thus: NCI Yeast Anticancer Drug Screen. Data for the rad50 strain (AID 155).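 Also: 0% = growth of vehicle-only cultures of the same strain.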 The settings on record: S. cerevisiae rad50 strain growth inhibition; at 50.0 µM; hits give high values. The procedure, abridged:
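Yeast carrying a defined DNA repair defect were exposed to test compounds, and growth was compared with vehicle-treated controls to give percent inhibition.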

Experiment [2] is described as follows: NCI Yeast Anticancer Drug Screen. Data for the mec2-1 strain (AID 157). The settings on record: S. cerevisiae mec2-1 strain, at 50.0 µM, hits give high values. The essentials:
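Strain: mec2-1 (DNA repair/cell cycle alteration). Compound exposure, then growth measured; inhibition expressed relative to vehicle.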

Experiment [3] is described as follows: NCI Yeast Anticancer Drug Screen. Data for the sgs1 mgt1 strain (AID 161).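 Also: 0% = growth of cultures given vehicle only.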 The settings on record: S. cerevisiae sgs1 mgt1 strain, at 50.0 µM, hits give high values. The procedure, abridged: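 Mutant yeast exposed to compound; growth scored against vehicle-only wells.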
A short description of experiment [4]: NCI Yeast Anticancer Drug Screen. Data for the cln2 rad14 strain (AID 165).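 Also: 0% = growth equal to vehicle treated cultures.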 The following applies: S. cerevisiae cln2 rad14 strain, at 50.0 µM, hits give high values. The procedure, abridged:
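Compounds are applied to the cln2 rad14 yeast strain, and growth is then compared with that of vehicle-treated cultures to give inhibition.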

Experiment [5] is described as follows: NCI Yeast Anticancer Drug Screen. Data for the bub3 strain (AID 167). The settings on record: S. cerevisiae bub3 mutant strain, at 50.0 µM, hits give high values. The procedure, abridged:
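Compounds were applied to a genetically altered yeast strain carrying a cell-cycle control defect. Growth inhibition was scored against vehicle-treated controls.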

Experiment [6] is described as follows: NCI Yeast Anticancer Drug Screen. Data for the mlh1 rad18 strain (AID 175). The following applies: S. cerevisiae mlh1 rad18 strain growth inhibition; at 50.0 µM; hits give high values. The procedure, abridged:
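Read-out is yeast growth inhibition, calculated against vehicle-only controls. The compound was applied to a strain engineered with DNA damage repair alterations.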

As to `CSc1ncc(CO)c(Nc2ccccc2Cl)n1`, the growth inhibition in experiment [1] was 2.8%; in experiment [2] it was 14.4%; in experiment [3], -19.4%; in experiment [4], -14%; in experiment [5], 12.3%; in experiment [6], 1.55%.
For the compound `O=CC1=CCC2c3[nH]c4ccccc4c3CCN2C1` (stereo unspecified), the growth inhibition was 24.9% in experiment [1]; 20.5% in experiment [2]; 25.7% in experiment [3]; 27.2% in experiment [4]; 28.2% in experiment [5]; 19.8% in experiment [6].
As for `N#CCCN(CCC#N)c1nc(-c2ccccc2)nc(N(CCC#N)CCC#N)n1`, the growth inhibition in experiment [1] was -1.95%; in experiment [2] it was -16.6%; in experiment [3], -1.75%; in experiment [4], 0.9%; in experiment [5] it was 2.75%; in experiment [6], 15.1%.
As for `CC(=O)NC1CON(C(C)=O)C1=O` (stereo unspecified), the growth inhibition in experiment [1] was 2.75%; in experiment [2], 0.65%; in experiment [3] it was -9.85%; in experiment [4], -54.4%; in experiment [5] it was 2.7%; in experiment [6] it was -6.75%.
In the case of `COc1cccc(/C(C#N)=N/NC(=O)c2nc[nH]c2C)c1`, the growth inhibition was 9.5% in experiment [1]; 8.9% in experiment [2]; 19.8% in experiment [3]; 10.9% in experiment [4]; 13.1% in experiment [5]; 8.95% in experiment [6].
For the compound `Cc1cn(C2CC(O)C(CO)C2C)c(=O)[nH]c1=O` (stereo unspecified), the growth inhibition in experiment [1] is -7.45%; in experiment [2], -11.8%; in experiment [3] it was -17.2%; in experiment [4], 5.4%; in experiment [5], -11.8%; in experiment [6], -24.9%.
For the compound `O=C(NO)c1c(F)c(F)c(C(=O)NO)c(F)c1F`, the growth inhibition is -2.5% in experiment [1]; 7.05% in experiment [2]; 4% in experiment [3]; 11% in experiment [4]; 9.65% in experiment [5]; 2.1% in experiment [6].
As to `O=S(=O)(O)C(O)C(F)(F)C(F)(F)C(F)(F)F` (stereo unspecified), the growth inhibition in experiment [1] is 16.2%; in experiment [2], -1.75%; in experiment [3], 22.9%; in experiment [4] it was -37.8%; in experiment [5], -30.6%; in experiment [6], 19.9%.
Take `CCc1cccc(C)c1N1C(=O)C(=O)C(c2nc3ccccc3o2)C(=O)C1=O`: the growth inhibition in experiment [1] is 33.8%; in experiment [2] it was 17.9%; in experiment [3], 19.7%; in experiment [4], 16%; in experiment [5] it was -4.55%; in experiment [6], 34.5%.
For the compound `CCOC(=O)C1=C(C(=O)C(C)(C)C)C(c2ccc([N+](=O)[O-])cc2)C(C(=O)C(C)(C)C)=C(C(=O)OCC)N1`, the growth inhibition in experiment [1] is 31.1%; in experiment [2], 21.4%; in experiment [3], 9.4%; in experiment [4], 27.4%; in experiment [5], 6.2%; in experiment [6] it was 14.3%.
Regarding `COc1cc(NCC(C#N)C#N)ccc1N=Nc1ccc([N+](=O)[O-])cc1`, the growth inhibition in experiment [1] is 25.9%; in experiment [2], 26.4%; in experiment [3], 10.5%; in experiment [4], 18.8%; in experiment [5], 12.7%; in experiment [6], 48.9%.
For the compound `CCCC(=O)N[C@H]1C[C@H]2CC[C@@]1(C)C2(C)C`, the growth inhibition in experiment [1] was -31.6%; in experiment [2] it was -27.4%; in experiment [3], -15.1%; in experiment [4], 11.2%; in experiment [5] it was 10.3%; in experiment [6], -1.75%.
Consider `CCN(CC)c1ccc(/C=N/NC(=O)NN)cc1`, for which the growth inhibition in experiment [1] is 4.35%; in experiment [2], -20.9%; in experiment [3], -15.4%; in experiment [4] it was -13.1%; in experiment [5], -7.95%; in experiment [6], -5.3%.
With `CCOC(=O)NN(C(=O)OCC)C(C(=O)c1ccccc1)N(NC(=O)OCC)C(=O)OCC`, the growth inhibition in experiment [1] is 27.6%; in experiment [2], 9.9%; in experiment [3], 16.9%; in experiment [4], 46.4%; in experiment [5], 20.9%; in experiment [6], 22.4%.
As to `CC1=C(c2cc(C(=O)Nc3cc(C)ccc3C)nc(N)n2)Sc2ccccc2N1`, the growth inhibition in experiment [1] is 5.25%; in experiment [2], -10.8%; in experiment [3], -25.8%; in experiment [4], -18.1%; in experiment [5], -13.1%; in experiment [6] it was -10.8%.
In the case of `CCN(CC)Cc1cc(C(C)(C)CC)cc(-c2ccccc2)c1O`, the growth inhibition is -11.2% in experiment [1]; -33.6% in experiment [2]; -12.6% in experiment [3]; -24.9% in experiment [4]; 8.5% in experiment [5]; -4.1% in experiment [6].
Consider `CCOC(=O)c1oc2c(OC)ccc3c2c1CCC3`, for which the growth inhibition was 7.7% in experiment [1]; 4% in experiment [2]; 1.8% in experiment [3]; -9.4% in experiment [4]; -6.25% in experiment [5]; 30.8% in experiment [6].
`Cc1cccn(C)c1=O`: the growth inhibition is -5% in experiment [1]; 1.9% in experiment [2]; 2.15% in experiment [3]; 2.15% in experiment [4]; 0.4% in experiment [5]; 3.05% in experiment [6].
For `c1ccc(C[S][Sn]([c]2ccccc2)([c]2ccccc2)[c]2ccccc2)cc1`, the growth inhibition in experiment [1] is 97.5% (active); in experiment [2] it was 96.2% (active); in experiment [3], 97% (active); in experiment [4], 94.4% (active); in experiment [5], 97% (active); in experiment [6], 93% (active).
Take `CN(C)c1ccc(/C=N\NC(=S)NCCCN2CCN(CCCNC(=S)N/N=C/c3ccc(N(C)C)cc3)CC2)cc1`: the growth inhibition in experiment [1] is 36.1%; in experiment [2], 9.4%; in experiment [3], 5.45%; in experiment [4], 17.6%; in experiment [5] it was 1.5%; in experiment [6], 27.2%.
Consider `COc1cccc2c1C(=O)c1c(O)c3c(c(O)c1C2=O)C[C@@](O)(c1csc(-c2ccncc2)n1)C[C@@H]3OC1CC(N)C(O)C(C)O1` (stereo partly specified), for which the growth inhibition is 22.8% in experiment [1]; 15.4% in experiment [2]; 17.2% in experiment [3]; 32.2% in experiment [4]; -2.25% in experiment [5]; 25.8% in experiment [6].
